SMILES strings stand for the structures. “And” between values parts separate entries of the source, which are not always exact repeats. Equal entries are not always repeated. The source made the active and inactive calls. Unless noted, no rule for the calls is given here.

These results are taken from PubChem BioAssay.

Assay [1] is described as follows: compounds altering circadian rhythm period length – cell-based, LOPAC library, luminescence reporter (AID 2774).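 Also: values are relative to mean of DMSO wells on each plate.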 The following applies: circadian reporter cells, at 7 µM, actives lie on both sides.
Assay [2] relates to Hepatitis C virus NS3 helicase. The assay is described as follows: blockers of NS3h binding to ssDNA – biochemical, fluorescence polarization, LOPAC1280 library, primary screen (AID 687035; in the data active = inhibition above about 37%). The following applies: Purified HCV NS3 helicase, Cy5-dT15 ssDNA binding fluorescence polarization; stronger effect = higher value; concentration not given here. For orientation: Polarisation of emitted light reports the rotation of a fluorescent probe.

Assay [3] in a line: compounds altering Cy5-DNA-NS3h complex signal – biochemical, LOPAC1280, artefact control for HCV NS3 helicase inhibitor project (AID 687037). The conditions noted are these: Cy5-DNA-NS3h complex fluorescence interference counterscreen. For orientation: A counterscreen serves to expose hits that act by an unwanted route or on another target.
A short description of assay [4]: Wnt pathway potentiators raising nuclear beta-catenin – imaging, WNT3A-conditioned medium, mouse C2C12, NPC library, primary screen (AID 1117326; in the data active = nuclear beta-catenin stimulation mostly above about 4.2%, no sharp cut-off; inactive = mostly below about 10%). The conditions noted are these: stronger effect = higher value.
Assay [5] in a line: compounds altering viability of human ES cells (AID 493140).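 Also: cells exposed to compounds for four days before counting.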 The following applies: human embryonic stem cell survival screen; stronger effect = higher value.
Assay [6] can be described thus: P. berghei load reduction in hepatocytes – cell-based, HepG2, luciferase luminescence, HepG2 viability, primary screen (AID 624349; in the data active = parasite load remaining mostly below about 12%, no sharp cut-off; inactive = mostly above about 10%;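 also: 100% = mean of DMSO negative control wells on the same plate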). The conditions noted are these: P. berghei liver stage in HepG2, luciferase luminescence, concentration not given here; parasite load remaining: stronger effect = lower value; viability: measured here: HepG2 viability without parasites.
Assay [7] in a line: signal quenchers or enhancers, Cy5 substrate/SSB – biochemical, NIH Clinical Collection, E. coli SSB, artefact control for HCV NS3 helicase inhibitor project (AID 743268). The following applies: Cy5-oligo bound E. coli SSB, fluorescence interference.
Assay [8] has as its system Hepatitis C virus NS3 helicase. The assay can be described thus: blockers of NS3h binding to DNA – biochemical, fluorescence polarization, NIH Clinical Collection, primary screen (AID 743270). The following applies: NS3 helicase binding to Cy5-dT15 DNA, stronger effect = higher value, concentration not given here.
The target of assay [9] is Single-stranded DNA-binding protein (Escherichia coli (strain K12)) (UniProt P0AGE0). The assay can be described thus: SSB-ssDNA binding inhibitors – biochemical, fluorescence polarization, NIH Clinical Collection, counter-screen for HCV NS3 helicase inhibitor project (AID 743271; in the data active = inhibition above about 28%). The conditions noted are these: E. coli SSB-DNA binding, stronger effect = higher value, concentration not given here.

Assay [10] is described as follows: compounds distorting NS3 helicase fluorescence signal – biochemical, NIH Clinical Collection, artefact control for HCV NS3 helicase inhibitor project (AID 743272).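 Also: HCV NS3 helicase with a Cy5 labelled single stranded DNA probe.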 The conditions noted are these: fluorescence interference counterscreen, HCV NS3 helicase assay; stronger effect = lower value.
Assay [11] relates to Neuropilin-2 / VEGF-C interaction (human). The assay can be described thus: small molecules blocking Neuropilin-2/VEGF-C interaction – biochemical, microplate binding format, z-score (AID 743281). The conditions noted are these: microplate NRP2/VEGF-C binding assay; stronger effect = lower value.

As to `NC/C=C/C(=O)O`, the period change in assay [1] was -0.005 h (inactive). In addition, in assay [2], the inhibition – broadly, the relative decrease from the control value, in per cent – was -5% (inactive). Also, in assay [3], the fluorescence ratio (interference) was 1 (inactive). In addition, the nuclear beta-catenin stimulation in assay [4] (at 10 µM) was 0.3% (inactive); in [4] (stimulation, at 2 µM), 1.6%.
For `CCN(CCCc1ccccc1)CCCc1ccccc1`, the survival in assay [5] was 6.17 (inactive). Besides, the nuclear beta-catenin stimulation in [4] (at 10 µM) was 1% (inactive); in assay [4] (stimulation, at 2 µM), 4.5%.
As to `CCOC(=O)NNc1nncc2ccccc12`, the survival in [5] was 22 (inactive). In addition, in assay [6], the parasite load remaining was 44.2% (inactive) and 101% (inactive) and 89.6% (inactive); the viability (in general, a read-out of living cells in per cent, often relative to untreated cells) was 43.6% and 65.7% and 90.2%. Moreover, the nuclear beta-catenin stimulation in assay [4] (at 10 µM) is 3.8% (inactive). For the same molecule, the nuclear beta-catenin stimulation in assay [4] (stimulation, at 2 µM) was determined as 5.1%.
With `CC(C(=O)O)c1ccc(CC2CCCC2=O)cc1` (centres undefined), the period change in [1] is -0.055 h (inactive). Moreover, the parasite load remaining in assay [6] is 108% (inactive). In addition, the viability in assay [6] is 79.1%. Moreover, the inhibition in [2] is -4% (inactive); in assay [8], 5.94% (inactive); in [9], 4.52% (inactive). In addition, in assay [3], the fluorescence ratio (interference) was 1 (inactive). Moreover, the fluorescence ratio in [7] was 1.12 (inactive); in [10], 1.09 (inactive). For the same molecule, the z-score in assay [11] is -0.224 (inactive). Besides, the nuclear beta-catenin stimulation in assay [4] (at 10 µM) was -1.5% (inactive); in [4] (stimulation, at 2 µM), -0.2%.
On to `Cc1cnc(NC(=O)C2=C(O)c3ccccc3S(=O)(=O)N2C)s1`, for which the period change in assay [1] was -0.06 h (inactive). Besides, the inhibition in [2] is -4% (inactive). In addition, the fluorescence ratio (interference) in assay [3] is 1 (inactive). In addition, the nuclear beta-catenin stimulation in assay [4] (at 10 µM) was 2% (inactive); in assay [4] (stimulation, at 2 µM), -0.5%.
The corresponding values for `CNC[C@H](O)c1ccc(O)c(O)c1` are 0.025 h (inactive), -5% (inactive), 1 (inactive), 0.3% (inactive) and 0.2%.
On to `CC1(C)O[C@@H]2C[C@H]3[C@@H]4C[C@H](F)C5=CC(=O)CC[C@]5(C)[C@H]4[C@@H](O)C[C@]3(C)[C@]2(C(=O)CO)O1`, for which the survival in assay [5] was 4.42 (inactive). In addition, in assay [6], the parasite load remaining was 156% (inactive) and the viability stood at 105%. In addition, in assay [4] (at 10 µM), the nuclear beta-catenin stimulation was -1.9% (inactive). In addition, the nuclear beta-catenin stimulation in assay [4] (stimulation, at 2 µM) was found to be 4%.
`CCN1CCC[C@H]1CNC(=O)c1cc(S(N)(=O)=O)ccc1OC`: the period change in assay [1] was -0.035 h (inactive). The parasite load remaining in assay [6] is 118% (inactive) and 67.6% (inactive). In [6], the viability was 78.9% and 220%. Moreover, the inhibition in assay [2] was -1% (inactive); in assay [8] it was 0.4% (inactive); in assay [9] it was 6.06% (inactive). Further, the fluorescence ratio (interference) in assay [3] was 1 (inactive). Moreover, the fluorescence ratio is 1.03 (inactive) in [7] and 0.97 (inactive) in assay [10]. Besides, in assay [11], the z-score is -0.132 (inactive). The nuclear beta-catenin stimulation in assay [4] (at 10 µM) was -1.5% (inactive); in assay [4] (stimulation, at 2 µM) it was 0.2%.
For `NC(=O)OCC(COC(N)=O)c1ccccc1`, the period change in assay [1] was -0.105 h (inactive). Also, in assay [6], the parasite load remaining was 83.2% (inactive) and 111% (inactive). In addition, the viability in [6] is 105% and 75.3%. The inhibition is -1% (inactive) in assay [2], -2.77% (inactive) in [8] and -3.18% (inactive) in assay [9]. Also, the fluorescence ratio (interference) in assay [3] was 1 (inactive). In addition, the values for the fluorescence ratio in assay [7] and in assay [10] were 1.05 (inactive) and 0.9 (inactive), respectively. The z-score in assay [11] was 0.0538 (inactive). Also, the nuclear beta-catenin stimulation was -1.9% (inactive) in assay [4] (at 10 µM) and 0% in assay [4] (stimulation, at 2 µM).
On to `CCN1CCC[C@H]1CNC(=O)c1c(O)c(Cl)cc(Cl)c1OC`, for which, in assay [1], the period change was -0.03 h (inactive). Also, the parasite load remaining in assay [6] is 132% (inactive) and 60.7% (inactive). In addition, the viability in assay [6] was 135% and 99%. Further, the inhibition in assay [2] is -2% (inactive); in assay [8] it was 1.19% (inactive); in assay [9], 7.6% (inactive). Besides, the fluorescence ratio (interference) in assay [3] is 1 (inactive). In addition, the figures for the fluorescence ratio in [7] and in assay [10] were 0.94 (inactive) and 0.77 (active), respectively. Further, the z-score in [11] was -0.335 (inactive). Also, the nuclear beta-catenin stimulation is 0.6% (inactive) in [4] (at 10 µM) and 3.4% in assay [4] (stimulation, at 2 µM).
Regarding `CN1CCN(C(c2ccccc2)c2ccccc2)CC1`, the survival in assay [5] is 4.58 (inactive). The nuclear beta-catenin stimulation in assay [4] (at 10 µM) was -2.3% (inactive); in [4] (stimulation, at 2 µM), -0.3%.
Regarding `O=C(O)CCCC[C@@H]1SC[C@@H]2NC(=O)N[C@@H]21`, in assay [5], the survival is 18.6 (inactive). For the same molecule, in assay [6], the parasite load remaining is 125% (inactive) and 81.9% (inactive). Further, the viability in assay [6] was 117% and 77.7%. For the same molecule, the nuclear beta-catenin stimulation is 0.3% (inactive) in [4] (at 10 µM) and 1.3% in assay [4] (stimulation, at 2 µM).
In the case of `CNCC(O)c1ccc(O)c(O)c1` (centres undefined), the period change in assay [1] was -0.055 h (inactive). Besides, in assay [6], the parasite load remaining was 40.1% (inactive). Also, the viability in [6] turned out to be 89%. The values for the inhibition in assay [2], in assay [8] and in assay [9] were 0% (inactive), -1.36% (inactive) and 15.5% (inactive), respectively. Besides, in [3], the fluorescence ratio (interference) is 1 (inactive). The fluorescence ratio in [7] and in [10] was 1.02 (inactive) throughout. In addition, the nuclear beta-catenin stimulation in assay [4] (at 10 µM) is -1.1% (inactive); in assay [4] (stimulation, at 2 µM), -0.9%.
As to `O=C1N(c2ccccc2)c2ccccc2C1(Cc1ccncc1)Cc1ccncc1`, in assay [1], the period change is 0.25 h (inactive). The parasite load remaining in [6] is 77.9% (inactive). In addition, in assay [6], the viability worked out at 65.3%. In addition, the inhibition in [2] was -7% (inactive); in [8], -11.6% (inactive); in [9] it was -1.18% (inactive). For the same molecule, the fluorescence ratio (interference) in [3] was 0.9 (inactive). Also, the fluorescence ratio was 0.98 (inactive) in assay [7] and 0.93 (inactive) in assay [10]. The z-score in assay [11] is -0.0491 (inactive). The nuclear beta-catenin stimulation in [4] (at 10 µM) is 0.2% (inactive); in [4] (stimulation, at 2 µM), 3.8%.
For `NC1CCN(c2cccc(Cl)n2)CC1`, the period change in assay [1] was -0.02 h (inactive). In addition, in assay [6], the parasite load remaining was 103% (inactive). The viability in assay [6] is 71.3%. The inhibition was -6% (inactive) in [2], -1.19% (inactive) in [8] and 133% (active) in assay [9]. The fluorescence ratio (interference) in assay [3] was 1 (inactive). In addition, the fluorescence ratio in assay [7] is 2.95 (active); in assay [10], 0.9 (inactive). The z-score in assay [11] is -0.326 (inactive). The nuclear beta-catenin stimulation is -1.8% (inactive) in [4] (at 10 µM) and 1.1% in assay [4] (stimulation, at 2 µM).
